# Among all 310,000 compounds or so, about 14,000 (4.5%) showed an effect of 50% or more. The effect is printed as a negative number. The sample holds strong results, similar compounds and a random draw of the others, so the mix is not that of the screen.
# Biological target: human ether-à-go-go-related gene (hERG) potassium channel (human, UniProt Q12809)
# Assay: primary screen, population patch clamp on CHO cells stably expressing hERG; higher = less effect of the substance
# 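Also: peak tail current of the secondary pulse compared with the same well before compound.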
# Chain of human ether-à-go-go-related gene (hERG) potassium channel (Q12809 whole entry, looked up): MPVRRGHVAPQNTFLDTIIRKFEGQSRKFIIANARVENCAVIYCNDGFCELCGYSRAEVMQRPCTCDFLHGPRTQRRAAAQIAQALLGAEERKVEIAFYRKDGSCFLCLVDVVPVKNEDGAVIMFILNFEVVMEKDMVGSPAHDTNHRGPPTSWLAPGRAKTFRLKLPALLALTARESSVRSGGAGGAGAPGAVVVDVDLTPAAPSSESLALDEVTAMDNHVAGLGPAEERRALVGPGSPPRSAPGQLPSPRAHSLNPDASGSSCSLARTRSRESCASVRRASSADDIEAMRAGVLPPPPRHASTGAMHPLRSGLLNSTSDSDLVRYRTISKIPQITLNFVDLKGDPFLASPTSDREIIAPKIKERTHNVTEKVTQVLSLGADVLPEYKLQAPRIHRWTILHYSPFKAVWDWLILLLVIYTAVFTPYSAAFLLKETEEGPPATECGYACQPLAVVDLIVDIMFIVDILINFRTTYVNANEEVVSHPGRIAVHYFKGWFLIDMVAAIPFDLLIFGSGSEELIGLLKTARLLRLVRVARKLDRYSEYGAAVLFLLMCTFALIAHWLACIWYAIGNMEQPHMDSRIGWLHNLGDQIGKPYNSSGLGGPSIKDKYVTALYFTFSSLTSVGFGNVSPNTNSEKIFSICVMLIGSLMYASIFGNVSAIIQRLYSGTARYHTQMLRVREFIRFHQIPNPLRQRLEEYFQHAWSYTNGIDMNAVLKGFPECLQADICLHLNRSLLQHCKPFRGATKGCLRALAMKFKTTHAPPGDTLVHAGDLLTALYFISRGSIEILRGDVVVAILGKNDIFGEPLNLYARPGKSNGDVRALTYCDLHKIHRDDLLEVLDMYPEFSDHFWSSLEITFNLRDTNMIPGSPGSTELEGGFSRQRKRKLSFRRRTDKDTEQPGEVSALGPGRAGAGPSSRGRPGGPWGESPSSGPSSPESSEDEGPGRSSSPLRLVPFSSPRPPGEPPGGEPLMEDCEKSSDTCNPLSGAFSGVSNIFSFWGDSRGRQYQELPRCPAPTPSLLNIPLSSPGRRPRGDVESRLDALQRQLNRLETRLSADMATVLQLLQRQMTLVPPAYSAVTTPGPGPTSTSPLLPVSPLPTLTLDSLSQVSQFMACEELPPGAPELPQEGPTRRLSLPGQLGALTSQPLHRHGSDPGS
row,SMILES,"hERG current change (%, negative = inhibition) at 10uM [%]"
1,CC(C)Oc1ccc(S(=O)(=O)N2CCOCC2)cc1NC(=O)C1CCCCC1,-19.6
2,O=C(Nc1cccc(S(=O)(=O)N2CCOCC2)c1)[C@@H]1CCCN1S(=O)(=O)c1ccc(Cl)cc1,-62.8
3,Cc1ccccc1OCC(=O)N/N=C/c1cccc(Oc2ccc([N+](=O)[O-])cc2[N+](=O)[O-])c1,5.59
4,COc1cc2ncnc(NCc3ccc(C)cc3)c2cc1OC,-0.937
5,CC1CN(CCc2ccccc2)c2nc3c(c(=O)[nH]c(=O)n3C)n2C1 (stereo not shown),-35.9
6,CN(CC(=O)Nc1ccccc1C(F)(F)F)C(=O)COc1ncnc2ccccc12,1.42
7,CN(Cc1nc2ccccc2c(=O)[nH]1)CC(O)COCc1ccco1 (stereo not shown),-13.9
8,CCOc1[nH]n(-c2ccccc2)c(=O)c1C=NCC(=O)OC,-18.8
9,CN(C)CC(O)COC(c1ccccc1)c1ccccc1 (stereo not shown),-51.6
10,CCOCCCNC(=O)C(NC(=O)c1ccc(NC(C)=O)cc1)c1ccc(C)cc1 (stereo not shown),-20.5
11,CCCCn1c(SCC(=O)NCc2ccco2)nc2c(sc3ccccc32)c1=O,-16.8
12,O=C(c1ccco1)N1CCN(Cc2cc(=O)c(OCc3ccccc3Cl)co2)CC1,-56.2
13,Cc1ccc(C(CNS(=O)(=O)c2ccccc2)N2CCN(C)CC2)cc1 (stereo not shown),-53.6
14,COc1ccc(/C=N/n2cnc3c([nH]c4ccc(C)cc43)c2=O)cc1CN1CCCC1,-63.2
15,CC1CCN(c2ccc3c(c2)S(=O)(=O)c2ccccc2C3=O)CC1,7.82
16,O=C(NC1CCCC1)c1cc2nc(-c3ccccc3)cc(-c3ccccc3)n2n1,-23.3
17,COc1ccc(-c2nc3cc(C)ccn3c2NCc2ccc3c(c2)OCO3)cc1,-67.5
18,O=C(Nc1ccccc1F)c1ccc(CN2CCc3ccccc3C2)cc1,13.7
19,Cc1ccc(S(=O)(=O)NNC(=O)c2ccc3ccccc3n2)cc1,3.47
20,Cc1ccnc(NC(=O)c2cccc(S(=O)(=O)N3CCOCC3)c2)c1,-18.9
21,Nn1c(SCC(=O)Nc2ccc(S(N)(=O)=O)cc2)nnc1C(F)(F)F,0.037
22,O=C(Cn1cnnn1)NCc1ccccc1,29.6
23,COc1ccc(S(=O)(=O)Nc2cc3c4c(c2)CCN4C(=O)CC3)cc1OC,-7.56
24,COc1cccc(OCC(O)CN2CCN(CCO)CC2)c1.Cl (stereo not shown),15.7
25,COc1cc2c(cc1NC(=O)/C=C/c1ccccc1)oc1ccccc12,18.8

row,SMILES,"hERG current change (%, negative = inhibition) at 10uM [%]"
1,Cc1nc(CCNC(=O)c2cc(COc3ccc(F)cc3Cl)on2)sc1C,-22.4
2,CCOC(=O)/C(C#N)=C/C=C1/C=CC=CN1C,3.01
3,C=CCN(c1ccccc1C(=O)NCC(=O)O)S(=O)(=O)c1ccccc1C,24.7
4,CCN(CC(=O)Nc1c(F)cccc1F)C(=O)CN1C(=O)NC2(CCCC2)C1=O,22.5
5,C=CCc1ccc(OCCCNCc2ccccc2)c(OC)c1.O=C(O)C(=O)O,-57.4
6,CN(C)c1ccc(C(=S)N2CCCCCC2)cc1,-5.79
7,Cn1cc(SCC(=O)Nc2nc3ccccc3s2)c2ccccc21,-5.6
8,CCOC(=O)C1=C(N)N2C(=O)C(C)SC2=C(C(=O)OCC)C1c1cc(OC)c(OC)c(OC)c1 (stereo not shown),1.27
9,CS(=O)(=O)Nc1ccc(N2CCN(c3ccc(C(F)(F)F)cn3)CC2)nc1,-4.03
10,CCOC(=O)C1(CCCc2ccccc2)CCN(C(=O)c2ocnc2C)CC1,-56.1
11,CCOC(=O)C1=C(COc2ccc(F)cc2Cl)NC(=O)NC1c1cc(C)ccc1C (stereo not shown),10.6
12,CC(=O)c1ccc(NC(=O)CSc2nc(N3CCOCC3)nc(N3CCOCC3)n2)cc1,-7.67
13,Cc1cc(C)n2[nH]c(=O)c(N=Nc3cccc(C(F)(F)F)c3)c2n1,-23.8
14,C=CCOc1ccccc1CNc1ccccc1C,-15.7
15,CCCCOC(=O)Nc1ccc(S(=O)(=O)Nc2ccc([N+](=O)[O-])cc2)cc1,9.83
16,Cc1ccc(S(=O)(=O)N(C)C)cc1NC(=O)CSc1nnnn1-c1ccc(O)cc1,-20.9
17,Br.Cc1ccc(Nc2nc(-c3c(C)nc4ccccn34)cs2)cc1,-62.7
18,C=CCn1c(SCC(=O)O)nc2sc(CC)cc2c1=O,13.8
19,C/C=C(\C)C(=O)NCCN1C2=NC[C@H](Cc3ccc(O)cc3)N2C[C@@H]1Cc1ccc(OC)cc1,-2.89
20,O=C(/C(C=Nc1ccc(F)cc1)=C(/O)c1ccco1)C(F)(F)F,-26.7
21,COc1cccc(N2CCN(C(=O)c3ccc(=O)oc3)CC2C)c1 (stereo not shown),-59.7
22,Cc1cc(C)n(-c2c(F)c(F)c(COC(=O)c3ccccc3)c(F)c2F)n1,5.11
23,COc1ccc(-c2c(C(C)=O)c(C)nc3sc4c(=N)n(N)cnc4c23)cc1,3.48
24,Cc1ccc(OCC(=O)N2CCC3(CC2)CC(=O)c2ccccc2O3)cc1,-73.3
